Inconclusive results are not listed. Activity calls are given as the source filed them. Rule for the calls, unless noted: active = hit-call score of the fitted dose curve at least 0.9, where 1 is the maximum; inconclusive = response in the unintended direction; inactive = score below 0.9.
Experiments:
[1] = molecular target: human Peroxisome Proliferator-activated Receptor alpha (PPARa), PPARA (gene 5465) (UniProt Q07869); assay: ATG_PPARa_TRANS: Attagene TRANS-FACTORIAL HepG2 Assay for human Peroxisome Proliferator-activated Receptor alpha (PPARa) (AID 2283001);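 for AC50: potency for gain of reporter signal over DMSO so agonist or activator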
Method in brief: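 Cells (HepG2) are transfected with multiple reporter transcription units, exposed to chemical for 24 h, then total RNA is reverse-transcribed and amplified. Labelled products are quantified by capillary electrophoresis; induction is referenced to DMSO.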

[2] = read-out: Intercellular Adhesion Molecule 1 (ICAM1), ICAM1 (gene 3383); assay: BSK_3C_ICAM1: BioMAP Diversity Plus: 3C Assay for Intercellular Adhesion Molecule 1 (ICAM1) Biomarker Activity (AID 2283003; active = hit-call score of the fitted dose curve at least 0.9, where 1 is the maximum; inactive = score below 0.9); conditions: primary human endothelial cells (HUVEC); actives raise or lower the signal
Method in brief: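 Chemicals are dosed onto primary human umbilical vein endothelium (3C system). After 24 h, ICAM-1 is measured by ELISA, and responses are fitted bidirectionally relative to DMSO.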

[3] = BSK_3C_Proliferation: Cell Proliferation Assessment in the BioMAP Diversity Plus: 3C Assay (AID 2283006; active = hit-call score of the fitted dose curve at least 0.9, where 1 is the maximum; inactive = score below 0.9;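 note: potency may reflect either rise or fall in cell number versus DMSO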); conditions: primary human endothelial cells (HUVEC)
Method in brief: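 Cells (human umbilical vein endothelial, sub-confluent) receive test chemical; after 48 h they are fixed in 10% trichloroacetic acid, stained with 0.1% SRB and read at 560 nm. Activity is referenced to DMSO, fitting increases and decreases.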

[4] = molecular target: Peroxisome proliferator-activated receptor gamma (Homo sapiens) (UniProt P37231); assay: ATG_PPARg_TRANS: Attagene TRANS-FACTORIAL HepG2 Assay for human Peroxisome Proliferator-activated Receptor-gamma (PPARg) (AID 2283007)
Method in brief: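 Transient transfection of HepG2 with GAL4-UAS-driven reporter units; chemical dosing 24 h; total RNA → oligo(dT) RT → PCR with reporter primers → 6-FAM primer extension → HpaI digest 2 h 37 C → capillary electrophoresis. Positive direction vs DMSO.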

[5] = molecular target: Nuclear receptor subfamily 1 group I member 2 (Homo sapiens) (UniProt O75469); assay: ATG_PXR_TRANS: Attagene TRANS-FACTORIAL HepG2 Assay for human Pregnane X Receptor (PXR) (AID 2283008)
Method in brief: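 Transient HepG2 transfectants carrying multiplexed reporter transcription units; PXR activity read through a Gal4 chimera. 24 h exposure. RT-PCR/CE fluorescence; upward curve fit referenced to DMSO.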

[6] = molecular target: Retinoic acid receptor RXR-alpha (Homo sapiens) (UniProt P19793); assay: ATG_RXRa_TRANS: Attagene TRANS-FACTORIAL HepG2 Assay for human Retinoid X Receptor alpha (RXRa) (AID 2283012)
Method in brief: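 Measures exogenous chimeric NR-GAL4 activity in transfected HepG2 liver cells after 24 h of dosing. Induced reporter mRNA was detected by RT-PCR with capillary electrophoresis, and gain of signal was analysed against DMSO.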

[7] = molecular target: human Retinoid X Receptor beta (RXRb), RXRB (gene 6257) (UniProt P28702); assay: ATG_RXRb_TRANS: Attagene TRANS-FACTORIAL HepG2 Assay for human Retinoid X Receptor beta (RXRb) (AID 2283013)
Method in brief: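 Chimeric receptor-Gal4 activity was assessed in transiently transfected human HepG2 cells after 24 h exposure. Transcripts from GAL4-UAS reporters were quantified by fluorescent RT-PCR and capillary electrophoresis, with DMSO as negative control and baseline.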

[8] = molecular target: human Thyroid Receptor alpha (THRa1), THRA (gene 7067) (UniProt P10827); assay: ATG_THRa1_TRANS: Attagene TRANS-FACTORIAL HepG2 Assay for human Thyroid Receptor alpha (THRa1) (AID 2283014)
Method in brief: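 First, HepG2 cells receive multiple GAL4-UAS reporter units and the chimeric receptor. They are then dosed for 24 h, after which RNA is reverse-transcribed, amplified, labelled, HpaI-cut and sized by capillary electrophoresis; gain relative to DMSO is scored.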

[9] = read-out: E-selectin (Homo sapiens) (UniProt P16581); assay: BSK_3C_Eselectin: BioMAP Diversity Plus: 3C Assay for Eselectin Biomarker Activity (AID 2283015; active = hit-call score of the fitted dose curve at least 0.9, where 1 is the maximum; inactive = score below 0.9;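 note: cell surface E-selectin protein quantified by ELISA 24 h after dosing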); conditions: primary human endothelial cells (HUVEC); actives raise or lower the signal
Method in brief: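 Human vascular endothelium from umbilical vein is exposed to test chemicals for 24 h. E-selectin levels are read by ELISA and compared with DMSO controls.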

[10] = read-out: Interleukin-1 alpha (IL1a), IL1A (gene 3552); assay: BSK_BE3C_IL1a: BioMAP Diversity Plus: BE3C Assay for Interleukin-1 alpha (IL1a) Biomarker Activity (AID 2283016; active = hit-call score of the fitted dose curve at least 0.9, where 1 is the maximum; inactive = score below 0.9); conditions: primary human bronchial epithelial cells; actives raise or lower the signal
Method in brief: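 Signal from IL-1a ELISA, taken 24 h after chemical dosing of human bronchial epithelial cells, is compared with DMSO as baseline using bidirectional curve fitting.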

[11] = read-out: Monocyte Chemoattractant Protein-1 (MCP1), CCL2 (gene 6347); assay: BSK_4H_MCP1: BioMAP Diversity Plus: 4H Assay for Monocyte Chemoattractant Protein-1 (MCP1) Biomarker Activity (AID 2283018; active = hit-call score of the fitted dose curve at least 0.9, where 1 is the maximum; inactive = score below 0.9); conditions: primary human endothelial cells (HUVEC); actives raise or lower the signal
Method in brief: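 Endothelial cells from umbilical vein were treated with test chemical, then after 24 h MCP-1 levels were quantified by ELISA; endpoint values came from bidirectional fitting with DMSO as baseline of activity.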

[12] = read-out: Human Leukocyte Antigen - DR isotype (HLADR), HLA-DRA (gene 3122); assay: BSK_3C_HLADR: BioMAP Diversity Plus: 3C Assay for Human Leukocyte Antigen - DR isotype (HLADR) Biomarker Activity (AID 2283019; active = hit-call score of the fitted dose curve at least 0.9, where 1 is the maximum; inactive = score below 0.9); conditions: primary human endothelial cells (HUVEC); actives raise or lower the signal
Method in brief: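 Endothelial cells from human umbilical vein are treated with test chemical; after 24 h, HLA-DR levels are measured by ELISA. Data are fitted in both directions using DMSO as the baseline.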

[13] = read-out: Interleukin-8 (IL8), CXCL8 (gene 3576); assay: BSK_3C_IL8: BioMAP Diversity Plus: 3C Assay for Interleukin-8 (IL8) Biomarker Activity (AID 2283020; active = hit-call score of the fitted dose curve at least 0.9, where 1 is the maximum; inactive = score below 0.9); conditions: primary human endothelial cells (HUVEC); actives raise or lower the signal
Method in brief: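 Endothelial primary cells of human umbilical vein origin are dosed with chemical; after 24 h the IL-8 biomarker is measured by ELISA, and concentration–response is fitted in both directions versus DMSO.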

[14] = molecular target: human Peroxisome Proliferator-activated Receptor delta (PPARd), PPARD (gene 5467) (UniProt Q03181); assay: ATG_PPARd_TRANS: Attagene TRANS-FACTORIAL HepG2 Assay for human Peroxisome Proliferator-activated Receptor delta (PPARd) (AID 2283002)
Method in brief: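 HepG2 cells transiently transfected with multiplexed GAL4-UAS reporter units and exogenous chimeric NR-Gal4 proteins; 24 h compound exposure. Reporter mRNA measured by RT-PCR, 6-FAM labelling, HpaI digestion and capillary electrophoresis; gain of signal versus DMSO.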

[15] = molecular target: human Vitamin D Receptor (VDR), VDR (gene 7421) (UniProt P11473); assay: ATG_VDR_TRANS: Attagene TRANS-FACTORIAL HepG2 Assay for human Vitamin D Receptor (VDR) (AID 2283022)
Method in brief: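 Fluorescence of labelled reporter cDNA fragments, resolved by capillary electrophoresis, gives mRNA induction after 24 h treatment of HepG2 cells carrying transfected Gal4-fusion reporter units. Activity is fitted in the positive direction with DMSO as baseline.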

[16] = molecular target: human Retinoic Acid Receptor beta (RARb), RARB (gene 5915) (UniProt P10826); assay: ATG_RARb_TRANS: Attagene TRANS-FACTORIAL HepG2 Assay for human Retinoic Acid Receptor beta (AID 2283004)
Method in brief: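 HepG2, transient MRTU transfection, NR–Gal4 chimera, 24 h treatment; RT-PCR plus CE fluorescence detection of reporter mRNA; gain of signal vs DMSO.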

[17] = molecular target: Retinoic acid receptor alpha (Homo sapiens) (UniProt P10276); assay: ATG_RARa_TRANS: Attagene TRANS-FACTORIAL HepG2 Assay for human Retinoic Acid Receptor alpha (RARa) (AID 2283005)
Method in brief: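 HepG2 cells transiently transfected with multiple reporter units expressing chimeric RARα-GAL4 fusion, with GAL4-UAS-driven reporters. After 24 h compound exposure, reporter mRNA induction quantified by RT-PCR and capillary electrophoresis with fluorescent labeling; gain-of-signal fitted relative to DMSO control.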

[18] = molecular target: human Retinoic Acid Receptor gamma (RARg), RARG (gene 5916) (UniProt P13631); assay: ATG_RARg_TRANS: Attagene TRANS-FACTORIAL HepG2 Assay for human Retinoic Acid Receptor gamma (RARg) (AID 2283009)
Method in brief: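 TRANS format measured activity of exogenous NR-GAL4 fusion (RARg) in transfected HepG2 liver cells after 24 h dosing. Induced reporter RNA was detected by RT-PCR/capillary electrophoresis fluorescence, analysed in the positive direction against DMSO.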

[19] = molecular target: human RAR-related Orphan Receptor beta (RORb), RORB (gene 6096) (UniProt Q92753); assay: ATG_RORb_TRANS: Attagene TRANS-FACTORIAL HepG2 Assay for human RAR-related Orphan Receptor beta (RORb) (AID 2283010)
Method in brief: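 Transfect HepG2 with multiple GAL4-UAS reporter transcription units; dose chemicals for 24 h; isolate RNA, reverse-transcribe and PCR-amplify reporter sequences; label, digest and resolve fragments by capillary electrophoresis; fit increases relative to DMSO.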

[20] = molecular target: human RAR-related Orphan Receptor gamma (RORg), RORC (gene 6097) (UniProt P51449); assay: ATG_RORg_TRANS: Attagene TRANS-FACTORIAL HepG2 Assay for human RAR-related Orphan Receptor gamma (RORg) (AID 2283011)
Method in brief: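 Activity is scored as increase in GAL4-UAS reporter mRNA over DMSO, detected by fluorescent RT-PCR and capillary electrophoresis in HepG2 cells transiently expressing a RORg-Gal4 chimera, 24 h after dosing.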

Measured: AC50

Chain of human RAR-related Orphan Receptor beta (RORb), RORB (gene 6096) (Q92753 whole entry, looked up, the tested form may be a part): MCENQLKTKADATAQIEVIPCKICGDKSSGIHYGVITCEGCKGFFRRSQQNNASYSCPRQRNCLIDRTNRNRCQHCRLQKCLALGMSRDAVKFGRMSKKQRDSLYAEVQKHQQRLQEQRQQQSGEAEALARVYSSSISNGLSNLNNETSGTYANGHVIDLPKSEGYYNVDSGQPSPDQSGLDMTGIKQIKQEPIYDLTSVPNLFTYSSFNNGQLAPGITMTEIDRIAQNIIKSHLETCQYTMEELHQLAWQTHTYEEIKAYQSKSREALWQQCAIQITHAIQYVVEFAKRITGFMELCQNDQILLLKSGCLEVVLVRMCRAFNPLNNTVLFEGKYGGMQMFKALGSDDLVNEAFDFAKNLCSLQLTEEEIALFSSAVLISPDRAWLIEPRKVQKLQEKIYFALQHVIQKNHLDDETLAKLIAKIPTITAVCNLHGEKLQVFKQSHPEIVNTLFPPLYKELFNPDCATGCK
Chain of human Vitamin D Receptor (VDR), VDR (gene 7421) (P11473 whole entry, looked up, the tested form may be a part): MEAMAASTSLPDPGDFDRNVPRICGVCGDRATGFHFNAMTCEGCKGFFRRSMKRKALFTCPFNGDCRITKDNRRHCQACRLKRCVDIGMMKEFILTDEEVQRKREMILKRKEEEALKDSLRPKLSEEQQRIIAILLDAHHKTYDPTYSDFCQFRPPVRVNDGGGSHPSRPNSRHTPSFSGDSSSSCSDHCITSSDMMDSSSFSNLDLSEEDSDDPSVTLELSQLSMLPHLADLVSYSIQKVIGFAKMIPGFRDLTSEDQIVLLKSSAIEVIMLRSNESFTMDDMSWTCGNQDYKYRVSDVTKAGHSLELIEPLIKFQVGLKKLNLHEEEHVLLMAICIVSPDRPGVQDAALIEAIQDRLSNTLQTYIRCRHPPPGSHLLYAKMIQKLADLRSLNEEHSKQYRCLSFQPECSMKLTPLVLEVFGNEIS
Chain of human Retinoic Acid Receptor gamma (RARg), RARG (gene 5916) (P13631 whole entry, looked up, the tested form may be a part): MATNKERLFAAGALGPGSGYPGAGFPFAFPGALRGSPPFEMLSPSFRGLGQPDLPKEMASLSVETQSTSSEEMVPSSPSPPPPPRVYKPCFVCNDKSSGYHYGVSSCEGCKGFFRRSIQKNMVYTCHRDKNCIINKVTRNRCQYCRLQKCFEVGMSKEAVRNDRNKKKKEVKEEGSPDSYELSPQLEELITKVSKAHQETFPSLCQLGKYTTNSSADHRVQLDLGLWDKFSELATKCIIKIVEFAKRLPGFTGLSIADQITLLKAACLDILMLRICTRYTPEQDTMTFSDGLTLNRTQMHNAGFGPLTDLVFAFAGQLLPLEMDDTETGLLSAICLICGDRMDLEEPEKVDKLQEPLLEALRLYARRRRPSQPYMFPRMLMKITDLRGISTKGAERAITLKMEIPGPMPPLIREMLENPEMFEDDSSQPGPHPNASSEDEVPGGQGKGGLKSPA
Chain of human Thyroid Receptor alpha (THRa1), THRA (gene 7067) (P10827 whole entry, looked up, the tested form may be a part): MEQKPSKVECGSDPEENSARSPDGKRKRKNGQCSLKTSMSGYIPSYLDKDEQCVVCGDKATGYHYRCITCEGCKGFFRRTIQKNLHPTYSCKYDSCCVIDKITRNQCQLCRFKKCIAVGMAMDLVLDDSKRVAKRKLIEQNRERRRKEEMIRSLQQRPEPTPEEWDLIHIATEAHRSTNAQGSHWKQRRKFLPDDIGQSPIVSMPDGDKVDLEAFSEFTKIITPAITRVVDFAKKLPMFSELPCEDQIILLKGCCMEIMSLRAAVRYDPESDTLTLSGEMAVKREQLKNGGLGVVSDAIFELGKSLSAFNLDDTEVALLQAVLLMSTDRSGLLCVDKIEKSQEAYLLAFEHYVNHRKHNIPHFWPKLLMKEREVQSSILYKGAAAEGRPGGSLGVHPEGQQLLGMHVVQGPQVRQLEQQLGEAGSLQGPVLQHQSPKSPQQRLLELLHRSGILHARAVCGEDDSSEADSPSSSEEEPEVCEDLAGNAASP
Chain of Peroxisome proliferator-activated receptor gamma (Homo sapiens) (P37231 whole entry, looked up, the tested form may be a part): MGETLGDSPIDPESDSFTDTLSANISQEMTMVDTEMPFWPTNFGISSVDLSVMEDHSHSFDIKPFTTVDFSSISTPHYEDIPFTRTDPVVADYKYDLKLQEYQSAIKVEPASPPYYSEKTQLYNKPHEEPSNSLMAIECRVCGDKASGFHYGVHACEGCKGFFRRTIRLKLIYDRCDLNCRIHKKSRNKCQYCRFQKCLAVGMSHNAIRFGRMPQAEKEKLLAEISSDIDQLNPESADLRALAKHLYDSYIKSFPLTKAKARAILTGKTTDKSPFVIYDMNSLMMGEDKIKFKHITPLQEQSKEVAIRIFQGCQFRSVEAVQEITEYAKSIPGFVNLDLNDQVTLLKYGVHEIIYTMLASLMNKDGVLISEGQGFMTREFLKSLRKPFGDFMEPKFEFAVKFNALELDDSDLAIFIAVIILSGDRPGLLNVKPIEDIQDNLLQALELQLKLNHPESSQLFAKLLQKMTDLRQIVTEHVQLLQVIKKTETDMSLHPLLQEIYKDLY
Chain of Nuclear receptor subfamily 1 group I member 2 (Homo sapiens) (O75469 whole entry, looked up, the tested form may be a part): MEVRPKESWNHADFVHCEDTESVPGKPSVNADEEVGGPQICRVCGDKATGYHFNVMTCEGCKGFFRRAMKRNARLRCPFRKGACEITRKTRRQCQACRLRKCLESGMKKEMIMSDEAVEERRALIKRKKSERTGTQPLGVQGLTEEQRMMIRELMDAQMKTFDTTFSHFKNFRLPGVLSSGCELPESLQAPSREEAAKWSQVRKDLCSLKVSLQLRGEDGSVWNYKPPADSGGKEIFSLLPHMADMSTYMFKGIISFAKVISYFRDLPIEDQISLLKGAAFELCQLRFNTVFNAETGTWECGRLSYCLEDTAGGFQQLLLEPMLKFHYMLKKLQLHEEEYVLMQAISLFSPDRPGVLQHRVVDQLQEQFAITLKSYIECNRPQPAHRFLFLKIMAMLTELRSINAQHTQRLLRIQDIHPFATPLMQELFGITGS
Chain of human Retinoid X Receptor beta (RXRb), RXRB (gene 6257) (P28702 whole entry, looked up, the tested form may be a part): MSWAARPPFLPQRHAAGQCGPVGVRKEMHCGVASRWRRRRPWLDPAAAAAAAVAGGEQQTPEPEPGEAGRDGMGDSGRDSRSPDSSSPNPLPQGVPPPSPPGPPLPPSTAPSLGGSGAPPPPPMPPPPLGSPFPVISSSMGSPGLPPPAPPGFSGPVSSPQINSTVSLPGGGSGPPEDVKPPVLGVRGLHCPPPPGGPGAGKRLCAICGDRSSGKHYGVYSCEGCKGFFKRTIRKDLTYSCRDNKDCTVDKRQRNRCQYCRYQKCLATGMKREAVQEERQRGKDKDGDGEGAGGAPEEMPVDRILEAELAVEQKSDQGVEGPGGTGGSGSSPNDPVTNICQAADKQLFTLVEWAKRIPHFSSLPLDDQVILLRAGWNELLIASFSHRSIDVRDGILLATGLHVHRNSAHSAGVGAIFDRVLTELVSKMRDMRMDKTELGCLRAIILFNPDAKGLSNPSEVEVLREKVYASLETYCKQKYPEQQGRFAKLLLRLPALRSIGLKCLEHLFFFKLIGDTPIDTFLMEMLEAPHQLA
Chain of Retinoic acid receptor alpha (Homo sapiens) (P10276 whole entry, looked up, the tested form may be a part): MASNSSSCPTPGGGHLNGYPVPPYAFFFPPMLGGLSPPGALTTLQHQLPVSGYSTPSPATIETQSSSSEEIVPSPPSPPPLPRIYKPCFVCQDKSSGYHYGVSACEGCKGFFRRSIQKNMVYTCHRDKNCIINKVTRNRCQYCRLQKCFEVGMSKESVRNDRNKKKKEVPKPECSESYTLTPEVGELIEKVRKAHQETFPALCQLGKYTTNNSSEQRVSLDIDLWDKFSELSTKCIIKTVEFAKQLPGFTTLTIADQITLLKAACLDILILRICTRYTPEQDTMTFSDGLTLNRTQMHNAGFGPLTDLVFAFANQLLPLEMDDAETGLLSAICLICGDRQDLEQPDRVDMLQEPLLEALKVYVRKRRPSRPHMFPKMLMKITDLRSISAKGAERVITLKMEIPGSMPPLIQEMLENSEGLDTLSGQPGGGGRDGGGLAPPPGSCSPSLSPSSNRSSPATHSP
Chain of human Retinoic Acid Receptor beta (RARb), RARB (gene 5915) (P10826 whole entry, looked up, the tested form may be a part): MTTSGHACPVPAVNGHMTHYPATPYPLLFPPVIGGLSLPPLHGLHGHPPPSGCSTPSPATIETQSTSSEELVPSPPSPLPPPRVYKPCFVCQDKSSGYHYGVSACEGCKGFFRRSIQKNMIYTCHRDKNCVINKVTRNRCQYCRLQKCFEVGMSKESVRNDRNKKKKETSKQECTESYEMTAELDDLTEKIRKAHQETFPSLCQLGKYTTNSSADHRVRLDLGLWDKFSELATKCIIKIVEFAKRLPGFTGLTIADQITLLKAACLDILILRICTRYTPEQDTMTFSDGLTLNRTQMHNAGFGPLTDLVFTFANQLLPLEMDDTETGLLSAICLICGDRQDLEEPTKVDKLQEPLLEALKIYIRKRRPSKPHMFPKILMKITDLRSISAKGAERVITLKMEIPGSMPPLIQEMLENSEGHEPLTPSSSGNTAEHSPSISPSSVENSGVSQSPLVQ
Chain of human RAR-related Orphan Receptor gamma (RORg), RORC (gene 6097) (P51449 whole entry, looked up, the tested form may be a part): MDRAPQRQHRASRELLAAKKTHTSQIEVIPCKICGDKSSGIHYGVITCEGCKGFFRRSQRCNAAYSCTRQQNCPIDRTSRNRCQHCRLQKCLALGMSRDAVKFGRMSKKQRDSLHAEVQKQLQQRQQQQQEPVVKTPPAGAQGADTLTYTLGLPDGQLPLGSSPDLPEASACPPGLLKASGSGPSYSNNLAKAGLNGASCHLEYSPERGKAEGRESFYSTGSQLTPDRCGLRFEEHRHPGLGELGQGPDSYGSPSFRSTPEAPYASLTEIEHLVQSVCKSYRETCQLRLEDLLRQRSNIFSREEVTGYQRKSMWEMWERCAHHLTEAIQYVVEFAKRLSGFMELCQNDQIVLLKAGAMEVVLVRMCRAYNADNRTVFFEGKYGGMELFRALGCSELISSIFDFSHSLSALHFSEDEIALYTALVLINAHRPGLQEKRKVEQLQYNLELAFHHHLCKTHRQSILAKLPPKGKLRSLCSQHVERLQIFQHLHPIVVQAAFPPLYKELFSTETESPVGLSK

O=C(Nc1ccccc1SSc1ccccc1NC(=O)c1ccccc1)c1ccccc1
inactive: [2] | [6] | [7] | [8] | [9] | [10] | [13]
active: [1] 23.4 µM | [3] 5.29 µM | [4] 17.7 µM | [5] 8.27 µM | [11] 9.13 µM | [12] 10 µM

CC(=O)CC(N)=O
inactive: [1] | [14] | [5] | [6] | [7] | [15]

Cc1cnc(NC(=O)C2=C(O)c3ccccc3S(=O)(=O)N2C)s1
active: [4] 40.4 µM
inactive: [1] | [16] | [17] | [18] | [19] | [6] | [7]

CC(=O)c1ccc2c(c1)CCCC2
inactive: [1] | [14] | [4] | [5] | [6] | [8] | [15]

CCCCCCCCCCOC(C)=O
inactive: [1] | [4] | [5] | [19] | [20] | [6] | [7] | [8] | [15]

O=C1CCCCCCCCCCCCCCCO1
inactive: [17] | [5] | [19] | [6] | [8]
active: [1] 54 µM | [4] 100 µM | [7] 70.4 µM

OC1OCCOC1O (stereo not drawn)
inactive: [1] | [16] | [5] | [19] | [8] | [15]

COc1c2ccoc2cc2oc(=O)ccc12
active: [5] 36.6 µM
inactive: [1] | [4] | [20] | [6] | [7] | [8] | [15]

CC(C)(Oc1ccc(C2CC2(Cl)Cl)cc1)C(=O)O (stereo not drawn)
inactive: [17] | [5] | [18] | [6] | [7] | [8]
active: [1] 0.975 µM | [4] 30.6 µM

CCCCOCCOC(=O)COc1nc(Cl)c(Cl)cc1Cl
active: [4] 60.1 µM
inactive: [1] | [17] | [5]

COC(F)(F)C(F)(C(F)(F)F)C(F)(F)F
inactive: [1] | [16] | [19] | [6] | [8] | [15]

Nc1ccc(N=Nc2ccccc2)c(N)n1
active: [1] 44.6 µM | [4] 59.4 µM
inactive: [17] | [5] | [18] | [6] | [7] | [15]

CC(=O)Oc1ccc(C)cc1
inactive: [1] | [16] | [18] | [19] | [20] | [6] | [7]

CCN(CC)c1ccc(C(=O)c2ccccc2C(=O)O)c(O)c1
active: [4] 30 µM | [5] 0.611 µM
inactive: [1] | [20] | [8]

OCCN(CCO)c1ccccc1
inactive: [1] | [17] | [4] | [5] | [6] | [7] | [8] | [15]

Cc1ccc(N/N=c2\c(=O)cc/c(=N/Nc3ccc(S(=O)(=O)O)cc3)c2=O)c(C)c1
inactive: [1] | [4] | [5] | [19] | [20] | [6] | [7]
